From PubChem BioAssay AID1159580 (chemical genetic matrix, 2015)
Out of some 5,500 compounds screened, about 2,000 (36%) were called active. Not shown: some 18% with an inconclusive outcome. Cut-off read from the data, not from the text of the source: active = normalized growth mostly below about 0.91 (no sharp cut-off); inconclusive = no clear call, values can overlap the other calls; inactive = mostly above about 0.92. Some of the results follow.

Assay: chemical genetic growth profiling, strain panel (AID 1159580);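 note: tested at 20 µM; growth read once vehicle control cultures reached saturation at 30 °C; 1 = growth at the plate median or of vehicle wells; lower values mean less growth of the strain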
Details: growth OD

Measured: normalized growth

C=CCCCCCCCCCCCC(O)CC(O)CO (centres undefined)
active: S. cerevisiae deletion strains, locus YKL009W, strain mrt4, hits give low values 0.852 | S. cerevisiae deletion strains, locus YKR001C, strain vps1, hits give low values 0.839 | S. cerevisiae deletion strains, locus YLR330W, strain CHS5, hits give low values 0.917 | S. cerevisiae deletion strains, locus YLR342W, strain FKS1 (second series), hits give low values 0.756 | S. cerevisiae deletion strains, locus YLR418C, strain cdc73, hits give low values 0.759 | S. cerevisiae deletion strains, locus YML032C, strain rad52, hits give low values 0.869 | S. cerevisiae deletion strains, locus YMR223W, strain ubp8, hits give low values 0.858 | S. cerevisiae deletion strains, locus YNL233W, strain BNI4, hits give low values 0.834 | S. cerevisiae deletion strains, locus YNL298W, strain CLA4, hits give low values 0.907 | S. cerevisiae deletion strains, locus YNL307C, strain MCK1, hits give low values 0.499 | S. cerevisiae deletion strains, locus YOL147C, strain pex11, hits give low values 0.778 | S. cerevisiae deletion strains, locus YOR061W, strain CKA2, hits give low values 0.635 | S. cerevisiae deletion strains, locus YOR184W, strain ser1, hits give low values 0.719 | S. cerevisiae strains, strain wild type, hits give low values 0.861
inactive: S. cerevisiae deletion strains, locus YJR043C, strain POL32, hits give low values 0.952 | S. cerevisiae deletion strains, locus YJR075W, strain HOC1, hits give low values 0.896 | S. cerevisiae deletion strains, locus YKL068W, hits give low values 0.995 | S. cerevisiae deletion strains, locus YKL085W, strain MDH1 (second series), hits give low values 0.96 | S. cerevisiae deletion strains, locus YKL085W, strain MDH1, hits give low values 0.96 | S. cerevisiae deletion strains, locus YKL160W, strain elf1, hits give low values 0.989 | S. cerevisiae deletion strains, locus YKL190W, strain CNB1, hits give low values 0.947 | S. cerevisiae deletion strains, locus YKR026C, strain gcn3, hits give low values 0.988 | S. cerevisiae deletion strains, locus YKR091W, strain srl3, hits give low values 0.995 | S. cerevisiae deletion strains, locus YLL001W, strain dnm1, hits give low values 0.976 | S. cerevisiae deletion strains, locus YLL026W, hits give low values 0.997 | S. cerevisiae deletion strains, locus YLL041C, strain sdh2, hits give low values 0.998 | S. cerevisiae deletion strains, locus YLR027C, strain aat2, hits give low values 0.999 | S. cerevisiae deletion strains, locus YLR039C, strain RIC1, hits give low values 0.996 | S. cerevisiae deletion strains, locus YLR058C, strain SHM2, hits give low values 0.944 | S. cerevisiae deletion strains, locus YLR102C, strain apc9, hits give low values 0.99 | S. cerevisiae deletion strains, locus YLR221C, strain rsa3, hits give low values 0.998 | S. cerevisiae deletion strains, locus YLR258W, strain gsy2, hits give low values 1.01 | S. cerevisiae deletion strains, locus YLR262C, strain YPT6 (second series), hits give low values 1.01 | S. cerevisiae deletion strains, locus YLR262C, strain YPT6, hits give low values 0.959 | S. cerevisiae deletion strains, locus YLR268W, strain sec22, hits give low values 0.971 | S. cerevisiae deletion strains, locus YLR320W, strain mms22, hits give low values 0.985 | S. cerevisiae deletion strains, locus YLR342W, strain FKS1, hits give low values 1 | S. cerevisiae deletion strains, locus YLR357W, strain rsc2, hits give low values 0.975 | S. cerevisiae deletion strains, locus YLR370C, strain arc18, hits give low values 0.993 | S. cerevisiae deletion strains, locus YLR371W, strain rom2, hits give low values 0.952 | S. cerevisiae deletion strains, locus YLR384C, strain iki3, hits give low values 0.997 | S. cerevisiae deletion strains, locus YML016C, strain PPZ1, hits give low values 0.988 | S. cerevisiae deletion strains, locus YML120C, strain ndi1, hits give low values 0.995 | S. cerevisiae deletion strains, locus YML124C, strain tub3, hits give low values 0.991 | S. cerevisiae deletion strains, locus YMR058W, strain fet3, hits give low values 1.01 | S. cerevisiae deletion strains, locus YMR078C, strain ctf18, hits give low values 0.964 | S. cerevisiae deletion strains, locus YMR125W, strain sto1, hits give low values 0.979 | S. cerevisiae deletion strains, locus YMR129W, hits give low values 0.988 | S. cerevisiae deletion strains, locus YMR205C, strain PFK2, hits give low values 0.974 | S. cerevisiae deletion strains, locus YMR231W, strain pep5, hits give low values 0.995 | S. cerevisiae deletion strains, locus YMR263W, strain SAP30, hits give low values 0.955 | S. cerevisiae deletion strains, locus YMR307W, strain GAS1, hits give low values 0.792 | S. cerevisiae deletion strains, locus YNL067W, strain RPL9B, hits give low values 0.903 | S. cerevisiae deletion strains, locus YNL071W, strain lat1, hits give low values 0.989 | S. cerevisiae deletion strains, locus YNL128W, strain TEP1, hits give low values 0.924 | S. cerevisiae deletion strains, locus YNL153C, strain GIM3, hits give low values 0.979 | S. cerevisiae deletion strains, locus YNL209W, strain ssb2, hits give low values 1 | S. cerevisiae deletion strains, locus YNL248C, strain rpa49, hits give low values 0.993 | S. cerevisiae deletion strains, locus YNL250W, strain rad50, hits give low values 0.939 | S. cerevisiae deletion strains, locus YNL271C, strain bni1, hits give low values 0.953 | S. cerevisiae deletion strains, locus YNL322C, strain KRE1 (second series), hits give low values 0.981 | S. cerevisiae deletion strains, locus YNL322C, strain KRE1, hits give low values 0.979 | S. cerevisiae deletion strains, locus YNR049C, strain mso1, hits give low values 0.995 | S. cerevisiae deletion strains, locus YNR052C, strain pop2, hits give low values 0.946 | S. cerevisiae deletion strains, locus YOL006C, strain TOP1, hits give low values 0.808 | S. cerevisiae deletion strains, locus YOL012C, strain htz1 1.72 | S. cerevisiae deletion strains, locus YOR001W, strain rrp6, hits give low values 0.998 | S. cerevisiae deletion strains, locus YOR069W, strain VPS5, hits give low values 0.978 | S. cerevisiae deletion strains, locus YOR070C, strain gyp1, hits give low values 0.992 | S. cerevisiae deletion strains, locus YOR080W, strain dia2, hits give low values 0.998 | S. cerevisiae deletion strains, locus YOR083W, strain WHI5, hits give low values 0.965 | S. cerevisiae deletion strains, locus YOR106W, strain vam3, hits give low values 1.02 | S. cerevisiae deletion strains, locus YOR136W, strain idh2, hits give low values 0.935 | S. cerevisiae deletion strains, locus YOR144C, strain elg1, hits give low values 0.982 | S. cerevisiae deletion strains, locus YOR265W, strain rbl2, hits give low values 1 | S. cerevisiae deletion strains, locus YOR270C, strain vph1, hits give low values 1.01 | S. cerevisiae deletion strains, locus YOR290C, strain snf2, hits give low values 0.93 | S. cerevisiae deletion strains, locus YOR316C, strain cot1, hits give low values 0.977 | S. cerevisiae deletion strains, locus YPL051W, strain arl3, hits give low values 0.999 | S. cerevisiae deletion strains, locus YPL055C, strain LGE1, hits give low values 0.843 | S. cerevisiae deletion strains, locus YPL078C, strain atp4, hits give low values 0.986 | S. cerevisiae deletion strains, locus YPL106C, strain sse1, hits give low values 1.01 | S. cerevisiae deletion strains, locus YPL240C, strain hsp82, hits give low values 1 | S. cerevisiae deletion strains, locus YPL241C, strain CIN2, hits give low values 0.987 | S. cerevisiae deletion strains, locus YPR119W, strain clb2, hits give low values 0.989 | S. cerevisiae deletion strains, locus YPR141C, strain kar3, hits give low values 1 | S. cerevisiae deletion strains, locus YPR163C, strain tif3, hits give low values 0.95 | S. cerevisiae deletion strains, locus YPR167C, strain met16, hits give low values 0.964 | S. cerevisiae deletion strains, strain wtn01, hits give low values 0.904
